# Results published in the supplement of paper PMC11219838.
# Tested on: Caenorhabditis elegans L1 (N2)
# Assay: survival and reproduction score of C. elegans L1 (0: 0-10 living worms, 1: 11-20, 2: 21-50, 3: >50, 4: overgrown) (score 0-4); higher = more worms, less nematicidal, active = 1 or less; extreme values may be limits of the assay
# Settings: 60 µM; 6 days; temperature: 20 °C
# How it was run: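 Worm survival and reproduction were recorded as an ordinal score of living worms per well, read under a dissection microscope. Each 96-well well held about 20 synchronized C. elegans N2 L1s with E. coli HB101 in liquid NGM and compound at 60 µM final (0.6% v/v DMSO), sealed and shaken at 200 rpm, 20 °C, for 6 days. Scores ranged from 0 (0–10 worms) to 4 (overgrown, starved) and were the mean of two biological replicates.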
row,Structure (SMILES),survival and reproduction score
1,Fc1cccc(-c2nc(-c3ccccc3)no2)c1,0 (active)
2,COC(=O)c1ccc(NC(=O)CSc2nnc(-c3ccc(Cl)cc3Cl)o2)cc1,4 (inactive)
3,c1ccc(CSc2nnc(-c3ccccc3)o2)cc1,0 (active)
4,Cc1ccc(-c2noc(COc3ccc(Br)cc3)n2)cc1,4 (inactive)
5,Cc1ccc(OCc2nc(-c3cccnc3)no2)cc1C,4 (inactive)
6,Cc1ccc(-c2nnc(SCc3ccc(Br)cc3)o2)cc1,4 (inactive)
7,Cc1ccc(OCc2nc(-c3ccc(F)cc3)no2)cc1C,4 (inactive)
8,Cc1ccc(-c2noc(COc3cc(C)ccc3C)n2)cc1,4 (inactive)
9,Cc1ccc(-c2noc(COc3cc(C)cc(C)c3)n2)cc1,4 (inactive)
10,CCOc1nc(-c2ccc(C)cc2)ccc1-c1noc(CC)n1,4 (inactive)
11,Cc1ccccc1-c1noc(-c2cccc(Br)c2)n1,4 (inactive)
12,N#Cc1cccc(CSc2nnc(-c3ccncc3)o2)c1,4 (inactive)
13,COc1ccc(-c2noc(-c3ccccc3Cl)n2)cc1,4 (inactive)
14,COc1ccccc1-c1nnc(SCC(=O)Nc2ccc(F)cc2)o1,4 (inactive)
15,Clc1ccccc1-c1noc(-c2cccnc2)n1,4 (inactive)
16,COc1nc(C)ccc1-c1noc(-c2ccccc2C)n1,4 (inactive)
17,COc1ccc(Cl)cc1-c1noc(-c2cccc(C)c2)n1,4 (inactive)
18,COc1cccc(-c2noc(COc3cccc(C)c3C)n2)c1,2 (inactive)
19,CCCC(=O)Nc1ccccc1-c1nc(-c2cccnc2)no1,4 (inactive)

row,Structure (SMILES),survival and reproduction score
1,COc1ccccc1-c1noc(-c2ccccc2F)n1,4 (inactive)
2,Cc1ccc(CSc2nnc(-c3ccco3)o2)c(C)c1,0 (active)
3,c1ccc(-c2noc(COc3cccc4ccccc34)n2)nc1,4 (inactive)
4,CCOc1ccccc1-c1nnc(SCC(=O)NC(C)CC)o1 (stereo not drawn),4 (inactive)
5,Clc1ccc(CSc2nnc(-c3ccccc3Cl)o2)cc1,4 (inactive)
6,Ic1ccc(CSc2nnc(-c3ccco3)o2)cc1,3.5 (inactive)
7,CCN(Cc1ccccc1)C(=O)c1ccccc1-c1nc(-c2cccc(C)c2)no1,4 (inactive)
8,CC(C)C(=O)Nc1ccccc1-c1nc(-c2ccncc2)no1,4 (inactive)
9,Fc1ccc(-c2noc(-c3ccc(F)cc3)n2)cc1,0 (active)
10,CCOc1nc(-c2ccc(C)cc2)ccc1-c1noc(-c2ccc(F)cc2)n1,2 (inactive)
11,O=C(CSc1nnc(-c2ccccc2Cl)o1)Nc1ccc(F)cc1,4 (inactive)
12,CCOc1nc(-c2ccc(C)cc2)ccc1-c1noc(-c2ccco2)n1,4 (inactive)
13,C=CCSc1nnc(-c2ccc(Br)cc2)o1,0 (active)
14,CC(C)(C)c1ccc(-c2noc(COc3ccccc3)n2)cc1,4 (inactive)
15,COc1cccc(-c2noc(-c3ccc(C)cc3Cl)n2)c1,4 (inactive)
16,NC(=O)COc1ccccc1-c1nc(-c2ccccc2Cl)no1,4 (inactive)
17,C=CCOc1cccc(-c2nc(-c3cccnc3)no2)c1,0 (active)
18,Cc1ccc(-c2nnc(SCC(=O)NCc3ccccc3)o2)cc1,4 (inactive)
19,CCC(=O)Nc1ccccc1-c1nc(-c2ccccn2)no1,4 (inactive)
